This note sets out measurements from PubChem BioAssay (NCI).

About 79,000 compounds went through this panel and 15% of them were active in at least one assay; those are over-represented in the sample as a whole. Unmarked numbers belong to inactive results. Activity calls are given as the source filed them. Rule as the data show it: active = growth inhibition above about 70%; inactive = the rest.

A short description of assay [1]: NCI Yeast Anticancer Drug Screen. Data for the rad50 strain (AID 155).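 Also: 0% = growth of vehicle-only cultures of the same strain.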 The settings on record: S. cerevisiae rad50 strain growth inhibition; at 50.0 µM; hits give high values. The procedure, abridged:
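Yeast carrying a defined DNA repair defect were exposed to test compounds, and growth was compared with vehicle-treated controls to give percent inhibition.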

Assay [2] is described as follows: NCI Yeast Anticancer Drug Screen. Data for the mec2-1 strain (AID 157). The following applies: S. cerevisiae mec2-1 strain, at 50.0 µM, hits give high values. The procedure, abridged:
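mec2-1 yeast strain, carrying an alteration in DNA damage repair or cell cycle control, was exposed to compounds; growth inhibition was measured relative to vehicle-treated controls.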

A short description of assay [3]: NCI Yeast Anticancer Drug Screen. Data for the sgs1 mgt1 strain (AID 161).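 Also: 0% = growth of cultures given vehicle only.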 The following applies: S. cerevisiae sgs1 mgt1 strain, at 50.0 µM, hits give high values. The procedure, abridged:
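Growth of a repair-deficient yeast mutant was monitored after compound treatment and expressed as inhibition relative to vehicle-treated cultures.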

Assay [4] can be described thus: NCI Yeast Anticancer Drug Screen. Data for the cln2 rad14 strain (AID 165).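 Also: 0% = growth equal to vehicle treated cultures.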 The settings on record: S. cerevisiae cln2 rad14 strain, at 50.0 µM, hits give high values. The procedure, abridged: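 Yeast carrying cln2 and rad14 alterations (cell cycle control and DNA damage repair) were exposed to compounds. Growth inhibition was measured against vehicle-treated controls.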

The nature of assay [5]: NCI Yeast Anticancer Drug Screen. Data for the bub3 strain (AID 167). The settings on record: S. cerevisiae bub3 mutant strain, at 50.0 µM, hits give high values. The procedure, abridged: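 Compounds were applied to a genetically altered yeast strain carrying a cell-cycle control defect. Growth inhibition was scored against vehicle-treated controls.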
Assay [6] is described as follows: NCI Yeast Anticancer Drug Screen. Data for the mlh1 rad18 strain (AID 175). The settings on record: S. cerevisiae mlh1 rad18 strain growth inhibition; at 50.0 µM; hits give high values. The procedure, abridged: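 Growth inhibition of the yeast strain was measured after compound exposure and expressed relative to vehicle-treated controls. The strain carries defined defects in DNA damage repair.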

For the compound `O=C(Nc1c(O)[nH]c(=S)[nH]c1=O)c1ccccn1`, the growth inhibition is 6.95% in assay [1]; -14.7% in assay [2]; -3.75% in assay [3]; 1.7% in assay [4]; -8.3% in assay [5]; -8.3% in assay [6].
As for `O=C1C(=C(O)c2ccccc2)C(=O)c2ccccc21`, the growth inhibition was -3% in assay [1]; 1.65% in assay [2]; 1.65% in assay [3]; -0.25% in assay [4]; -1.8% in assay [5]; 12.3% in assay [6].
As for `CCCCC[As](=O)(O)O`, the growth inhibition is 12.2% in assay [1]; -6.4% in assay [2]; 1.2% in assay [3]; -5.6% in assay [4]; 4.3% in assay [5]; 7.95% in assay [6].
Consider `C[N+](C)(C)CC1CCCC(C[N+](C)(C)C)C1=NO` (stereo unspecified), for which the growth inhibition in assay [1] was 24.9%; in assay [2], 12.1%; in assay [3], -4.85%; in assay [4], 19.7%; in assay [5], -1.5%; in assay [6], 20.6%.
In the case of `Cc1c2ccncc2c(C)c2c1[nH]c1ccccc12`, the growth inhibition in assay [1] was 91.2% (active); in assay [2], 89.5% (active); in assay [3] it was 90.5% (active); in assay [4] it was 84.9% (active); in assay [5], 89.6% (active); in assay [6] it was 90.7% (active).
On to `C[N+]1(C)C2CCC1CC(O)C2` (stereo unspecified), for which the growth inhibition in assay [1] was 5.45%; in assay [2], -9.85%; in assay [3], 3.55%; in assay [4], 23.1%; in assay [5], -6.35%; in assay [6], 3.6%.
On to `CC1(C(=O)O)OC1c1ccccc1` (stereo unspecified), for which the growth inhibition in assay [1] was 4.2%; in assay [2] it was 1.2%; in assay [3], 6.85%; in assay [4], -11.7%; in assay [5] it was 10.2%; in assay [6] it was -7.7%.
Regarding `CC(=O)C(C(C)=O)C(C)=O.[Cr]`, the growth inhibition in assay [1] was 4.85%; in assay [2], -15.1%; in assay [3], -3.6%; in assay [4], 11.1%; in assay [5], -16.1%; in assay [6], 6.45%.
For `Cc1ccc(Cl)c2c1CC(=[N+]=[N-])C2=O`, the growth inhibition in assay [1] was 10.2%; in assay [2], 5.2%; in assay [3], 8.7%; in assay [4], -0.45%; in assay [5], 10.5%; in assay [6], 7.15%.
Turning to `CCCOP(=O)(OCCC)C(=O)Nc1ccc(Br)cc1`, the growth inhibition in assay [1] is -25.7%; in assay [2], 2.95%; in assay [3], 6.25%; in assay [4], -24.1%; in assay [5], 25%; in assay [6], -9.5%.
Regarding `CSCCC(N)C(=O)O.[Pb]` (stereo unspecified), the growth inhibition in assay [1] was -17.9%; in assay [2], -10.3%; in assay [3], 13.1%; in assay [4], -40.4%; in assay [5], -12.4%; in assay [6], -20.2%.
On to `CCOC(=O)C12CCC(=O)C=C1CN(C)CC2` (stereo unspecified), for which the growth inhibition in assay [1] was -2.25%; in assay [2] it was 0.1%; in assay [3], -3.3%; in assay [4], -17.1%; in assay [5] it was -13.2%; in assay [6], 0.8%.
Regarding `O=c1ccc2cc3ccoc3c(O)c2o1`, the growth inhibition in assay [1] is 28.6%; in assay [2] it was 0%; in assay [3], 25.7%; in assay [4], 30.6%; in assay [5] it was 10.8%; in assay [6], 18.2%.
In the case of `CC(=O)[CH-]C(C)=O.F[P-](F)(F)(F)(F)F.[Co+3].[NH-]CC[NH-].[NH-]CC[NH-]`, the growth inhibition was -1.2% in assay [1]; -15.4% in assay [2]; -12.2% in assay [3]; -29.9% in assay [4]; -4.35% in assay [5]; -5.35% in assay [6].
With `O=[N+]([O-])c1cccc2ncccc12`, the growth inhibition was -2.95% in assay [1]; -14.4% in assay [2]; 18.4% in assay [3]; -6.55% in assay [4]; 17.7% in assay [5]; 9.3% in assay [6].
As for `CNC(=O)Oc1ccc(Br)cc1Br`, the growth inhibition in assay [1] was 29.4%; in assay [2], -0.95%; in assay [3], -2.6%; in assay [4] it was -3.55%; in assay [5] it was 10.9%; in assay [6] it was 2.35%.
For the compound `NC(=O)Cc1ccccc1`, the growth inhibition in assay [1] was -17.1%; in assay [2] it was -14.9%; in assay [3] it was -6.55%; in assay [4], 8.75%; in assay [5], -2.45%; in assay [6] it was 24.9%.
Take `COc1ccc(/C=C/C=C2C(=O)NC(=S)NC2=O)cc1`: the growth inhibition in assay [1] was 25.6%; in assay [2], 4.55%; in assay [3] it was 29.1%; in assay [4], 11.2%; in assay [5], 0.75%; in assay [6], 25.2%.
Turning to `CC(C)CC(C)(C)COP(=S)(OCC(C)(C)CC(C)C)OCC(C)(C)CC(C)C`, the growth inhibition is 13.6% in assay [1]; -15% in assay [2]; 0.8% in assay [3]; -37% in assay [4]; -8.75% in assay [5]; 10.6% in assay [6].
As to `CCCCOP(=O)(Cc1ccccc1)Oc1ccccc1` (stereo unspecified), the growth inhibition was 73% (active) in assay [1]; 32% in assay [2]; 68.8% in assay [3]; 50.4% in assay [4]; 35.3% in assay [5]; 27.6% in assay [6].
For `CC(C)(C)SCC(NC(=O)OCc1ccccc1)C(=O)O` (stereo unspecified), the growth inhibition in assay [1] is 10.8%; in assay [2], 1.7%; in assay [3], 14.3%; in assay [4] it was 18.9%; in assay [5], 4.25%; in assay [6] it was 7%.
